Source: PubChem BioAssay (NCI)
Compounds without any hit were thinned out: in the full panel of roughly 79,000, 15% have a hit. Cut-off read from the data, not from the text of the source: active = growth inhibition above about 70%; inactive = the rest.

Columns and labels:
[1] = NCI Yeast Anticancer Drug Screen. Data for the rad50 strain (AID 155);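 note: 0% = growth of vehicle-only cultures of the same strain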; conditions: S. cerevisiae rad50 strain growth inhibition; at 50.0 µM; active compounds read high
Method in brief: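 Yeast carrying a defined DNA repair defect were exposed to test compounds, and growth was compared with vehicle-treated controls to give percent inhibition.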

[2] = NCI Yeast Anticancer Drug Screen. Data for the mec2-1 strain (AID 157); conditions: S. cerevisiae mec2-1 strain, at 50.0 µM, active compounds read high
Method in brief: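 Yeast mec2-1 mutant treated with compound. Readout: growth inhibition vs vehicle controls.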

[3] = NCI Yeast Anticancer Drug Screen. Data for the sgs1 mgt1 strain (AID 161);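 note: 0% = growth of cultures given vehicle only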; conditions: S. cerevisiae sgs1 mgt1 strain, at 50.0 µM, active compounds read high
Method in brief: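 Read-out: growth inhibition vs vehicle controls. Cells: mutant yeast strain deficient in DNA damage repair.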

[4] = NCI Yeast Anticancer Drug Screen. Data for the cln2 rad14 strain (AID 165);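 note: 0% = growth equal to vehicle treated cultures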; conditions: S. cerevisiae cln2 rad14 strain, at 50.0 µM, active compounds read high
Method in brief: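 cln2 rad14 yeast strain; compound exposure; growth inhibition read vs vehicle controls.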

[5] = NCI Yeast Anticancer Drug Screen. Data for the bub3 strain (AID 167); conditions: S. cerevisiae bub3 mutant strain, at 50.0 µM, active compounds read high
Method in brief: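 Compounds were applied to a genetically altered yeast strain carrying a cell-cycle control defect. Growth inhibition was scored against vehicle-treated controls.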

[6] = NCI Yeast Anticancer Drug Screen. Data for the mlh1 rad18 strain (AID 175); conditions: S. cerevisiae mlh1 rad18 strain growth inhibition; at 50.0 µM; active compounds read high
Method in brief: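 Yeast w/ defined DNA-repair lesions; compound exposure; growth vs vehicle controls → % inhibition.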

Measured: growth inhibition

Cc1nc2c(ccc3ccccc32)s1
inactive: [1] 10.4% | [2] -5.35% | [3] 22.7% | [4] 6.45% | [5] 3.5% | [6] 15.4%

O=c1cc(-c2ccccc2)oc2c1ccc1ccccc12
inactive: [1] 11% | [2] 34.1% | [3] 21.9% | [4] -90.3% | [6] 38.5%

CCCC[P+](c1ccccc1)(c1ccccc1)c1ccccc1
inactive: [1] 45.5% | [2] 40% | [3] 48.4% | [4] 37.2% | [6] 65.2%

CC(=O)Cc1ccc(-c2ccccc2)cc1
inactive: [1] 18.4% | [2] 14.8% | [3] 8.3% | [4] -25.4% | [6] 24.6%

CCCOC(=O)C(O)c1ccccc1 (stereo unspecified)
inactive: [1] 16.2% | [2] -6.25% | [3] -5.5% | [4] -24.1% | [6] 14.8%

CCOC(=O)C/C(C)=N\O
inactive: [1] 4.05% | [2] -11.3% | [3] 7.9% | [4] 8.45% | [6] 2.4%

NC(=S)CN1CCOCC1
inactive: [1] -2.6% | [2] -3.2% | [3] -5.9% | [4] 1.6% | [6] 2.15%

CC1CCC2C(C)(C)C3CC12CC1OC13C (stereo unspecified)
inactive: [1] -17.4% | [2] -30.4% | [3] 0.7% | [4] 4.95% | [6] -14.5%

COc1ccc(/C=C/c2cccc[n+]2C)cc1
inactive: [1] 1.35% | [2] 1.3% | [3] -7.1% | [4] 0.55% | [6] -11.2%

COc1ccc(C2(O)CCCCC2)cc1
inactive: [1] 17.7% | [2] -13.2% | [3] 2.85% | [4] 6.45% | [6] 28.2%

O=C(CCNNC(=O)c1ccncc1)NCc1ccccc1
inactive: [1] 8.25% | [2] 11.6% | [3] 11.9% | [4] -46% | [6] 7.3%

CCOC(=O)/C(=C/c1ccc(OC)cc1)N(CC)CC
inactive: [1] -45.8% | [2] -22.7% | [3] -17.4% | [4] 0.5% | [5] -19.1% | [6] -20.4%

CCCCCCCCO
inactive: [1] 12.1% | [2] 17.2% | [3] 2.25% | [4] 5.5% | [6] -13.2%

CC(=O)c1ccc(C)c(N)c1
inactive: [1] -4.15% | [2] 0.15% | [3] 6.25% | [4] -0.6% | [6] 27.4%

CC(=O)NC(N)=S
inactive: [1] 2.3% | [2] 3.75% | [3] -23.1% | [4] -3.05% | [6] -7%

O=P(O)(O)OCC(O)CO (stereo unspecified)
inactive: [1] -4.6% | [2] -7.3% | [3] 8.95% | [4] 25.3% | [6] -10.5%

O=C1OC[C@H]2[C@H](c3ccc(O)c(O)c3)c3cc(O)c(O)cc3C[C@H]12
inactive: [1] 24.9% | [2] -2.45% | [3] 23.9% | [4] 15.8% | [6] 10.9%

Cc1ccc(Cl)cc1NC(=O)N(C)CCO
inactive: [1] 6.3% | [2] 7.65% | [3] 9.9% | [4] 16.6% | [6] 22.7%

O=S(=O)(O)C(Nc1ccccc1)c1ccccc1 (stereo unspecified)
inactive: [1] -4.35% | [2] -27.7% | [3] 9.5% | [5] 16% | [6] -11.6%

CC1=CC(C)(C)NC(=S)N1c1ccc(S(=O)(=O)O)c2cccc(S(=O)(=O)O)c12
inactive: [1] -4.8% | [2] -5.25% | [3] -13.1% | [4] -30.9% | [6] -33.1%

O=C(Nc1cc(-c2ccccc2)[nH]n1)c1ccc(Cl)cc1
inactive: [1] -5.35% | [2] -21.1% | [3] 6.05% | [4] -1% | [6] -3.3%

O=C(c1ccc(Cl)cc1)c1ccccc1Cl
inactive: [1] 37.9% | [2] -8.3% | [3] 41.3% | [4] -41.1% | [6] 19%

CCOC(=O)c1cc2cccc(OC)c2oc1=O
inactive: [1] 6.15% | [2] 3.45% | [3] -5.65% | [4] -4.75% | [6] -0.2%

CC(C)COC(=O)COC(=O)OCCOCCOC(=O)OCC(=O)OCC(C)C
inactive: [1] 36.5% | [2] -8.7% | [3] 17.4% | [4] -26.9% | [6] 8.6%

CC(C)(C)c1cc(O)c(C(C)(C)C)cc1O
inactive: [1] 12.1% | [2] -0.05% | [3] 6.05% | [4] -1.85% | [6] 11.2%

O=[N+]([O-])c1cccc(N=Nc2ccc(O)cc2O)c1
inactive: [1] 30.6% | [2] -5.65% | [3] 65.5% | [4] 15.6% | [6] 20.6%

c1ccc2c(N3CCCCC3)ncnc2c1
inactive: [1] 0.85% | [2] -1% | [3] -4.65% | [5] 2.15% | [6] -3%

CC(=O)Nc1ccc(NC(C)=O)c2c1C(=O)c1ccccc1C2=O
inactive: [1] 5.55% | [2] -24.1% | [3] -10.3% | [5] -19.3% | [6] 23.9%

CN(C)c1ccc2oc(=O)c3ccccc3c2c1
inactive: [1] 6.05% | [2] 7.55% | [3] 1.55% | [5] 0.5% | [6] -33%

CC(CN1CCCCC1)NC(=O)c1scnc1-c1ccccc1 (stereo unspecified)
inactive: [1] -5.45% | [2] -10% | [3] -9.15% | [5] -1.55% | [6] -4.55%

CC(O)COc1ccc(-c2ccccc2)cc1 (stereo unspecified)
inactive: [1] 5.5% | [2] -2.9% | [3] 33% | [5] 28.1% | [6] 19.9%

CCCCOC(=O)c1ccc(C(C)C)cc1
inactive: [1] 8.85% | [2] 6.85% | [3] 8.65% | [5] 7.55% | [6] 4.35%

CC(=O)c1ccc(C(C)(C)C)cc1
inactive: [1] -2.35% | [2] -5.2% | [3] -12.9% | [5] 2.5% | [6] 15%

Nc1nc2c(c(-c3nc(N)nc4c3CCc3ccccc3-4)n1)CCc1ccccc1-2
inactive: [1] -0.5% | [2] -12.6% | [3] -25.1% | [5] -20.5% | [6] 2.9%

CNS(=O)(=O)c1ccc(Cl)c(Cl)c1
inactive: [1] -43.2% | [2] -5.1% | [3] -13.5% | [5] -25.4% | [6] -40.9%

O=C1C[C@H](c2ccccc2)[C@H](c2ccccc2)C1
inactive: [1] 24.2% | [2] 4.85% | [3] 10.4% | [5] -5.55% | [6] 9.8%

CC(C)(C)n1nc(C2CC2)c(Br)c1NC(=O)c1ccccc1F
inactive: [1] -6.6% | [2] -12.2% | [3] 8.7% | [5] 5.55% | [6] 10.9%

COC(=O)CCCCC1=CCC2C(=O)C=C(O)C2C1 (stereo unspecified)
inactive: [1] -13.3% | [2] 13.1% | [3] -11.2% | [5] -6.6% | [6] -18.8%

COCCCNC(=O)c1nnn2c1nc(N)c1cc(Cl)ccc12
inactive: [1] -2.65% | [2] 2.75% | [3] 25.6% | [5] 23.6% | [6] 10.6%

N#CCCc1ccc(O)cc1
inactive: [1] -25.1% | [2] -44.2% | [3] -34.9% | [5] -17.9% | [6] -19.1%

COC(=O)Nc1nc2ccc(C(=O)c3cccs3)cc2[nH]1
inactive: [1] -1.25% | [2] 33.4% | [3] 17.5% | [5] 24.4% | [6] 19%

C/C(=N/NC(N)=O)c1ccco1
inactive: [1] 1.1% | [2] -1.05% | [3] -3.55% | [5] 1.95% | [6] -3.55%

CC1=C(/C=C/C(C)=C/C=C/C(C)=C/CO)C(C)(C)CCC1
inactive: [1] 14.8% | [2] 4.45% | [3] -3.15% | [5] -42.2% | [6] 6.55%

CS(=O)CC1=NC(=N)N=C1CS(C)=O (stereo unspecified)
inactive: [1] -9.75% | [2] -11.2% | [3] 12.1% | [6] 5.75%

COC(=O)Nc1nc2ccc(C(=O)c3ccc(F)cc3)cc2[nH]1
inactive: [1] -9% | [2] -6.35% | [3] -30.2% | [5] -17.5% | [6] -43.9%

CCCCCC(C)(CC(=O)O)CC(=O)O
inactive: [1] -18.6% | [2] -15.3% | [3] -21.4% | [5] 0.7% | [6] -15.4%

CC(=O)C1CCCCC1
inactive: [1] 26.7% | [2] 11.2% | [3] 4.5% | [5] 1.2% | [6] 16.8%

CCOc1ccccc1/C=N/Nc1nc2ccccc2o1
inactive: [1] 30.6% | [2] 0.4% | [3] -2.8% | [5] 6.85% | [6] 33.6%

CN(C)C(=O)Oc1cccc([N+](C)(C)C)c1
inactive: [1] -1.5% | [2] -8.2% | [3] 5.95% | [5] 0.2% | [6] -5.35%
